D1 PAM – human D1 dopamine receptor positive modulation; P21728; HEK293 TREx D1 cells, calcium flux, dopamine EC20 potentiation; potentiation, % at 10 µM; hit rate 0.036% among 360,000; AID 504651; in the data active means potentiation above about 30%; further: 0% is about no effect
TRHR enhancer – allosterically enhances the human TRH receptor; TRHR cells, fluo-8 calcium fluorescence, EC20 TRH enhancement; hit rate 0.66% among 360,000; enhancement, % at 2 µM; AID 493056; P34981; in the data active means enhancement above about 30%; further: 0% is about no effect
Target sequence (P34981 whole entry, looked up): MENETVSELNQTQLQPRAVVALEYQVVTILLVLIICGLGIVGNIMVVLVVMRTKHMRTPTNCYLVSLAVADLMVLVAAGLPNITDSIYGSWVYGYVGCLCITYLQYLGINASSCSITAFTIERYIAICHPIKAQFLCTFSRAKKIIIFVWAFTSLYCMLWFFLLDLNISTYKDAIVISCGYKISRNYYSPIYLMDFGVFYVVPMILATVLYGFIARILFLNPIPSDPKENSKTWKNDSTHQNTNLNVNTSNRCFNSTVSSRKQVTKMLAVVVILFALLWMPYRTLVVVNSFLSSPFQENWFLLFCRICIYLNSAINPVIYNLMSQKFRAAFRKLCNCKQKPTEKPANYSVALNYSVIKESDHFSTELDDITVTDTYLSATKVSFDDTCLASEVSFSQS
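TRHR-expressing cells loaded with fluo-8 calcium dye were read kinetically (ex 480/em 530) during compound addition, then stimulated with an EC20 of TRH (10 nM final). Enhancement of the Gq-mediated intracellular calcium response was scored.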
TRHR ag – activates the human TRH receptor; P34981; TRHR cells, calcium flux fluo-8, FDSS agonist mode; activation, % at 2 µM; hit rate 0.18% among 360,000; further: 0% is about no effect
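TRHR-expressing cells, plated overnight in medium with 10% serum, were loaded with fluo-8 calcium dye at room temperature. After a 10 s baseline, library compound was pin-added and calcium release was recorded kinetically (ex 480/em 530) as agonist response.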
D1 ag – activates the human D1 dopamine receptor | P21728 | HEK293 T-REx D1 cells, calcium flux, agonist mode | activation, % at 2 µM | hit rate 1% among 360,000 | AID 504660; further: 0% is about no effect
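Agonism was scored from calcium flux recorded over 180 s (1 read/s) after pintool compound addition, following a 10-cycle baseline. Cells were inducible force-coupled HEK293 TREx D1, plated overnight at 30 C and loaded with no-wash calcium dye.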
D1 antag – human D1 dopamine receptor antagonism. hit rate 3.2% among 360,000. activity change, negative = inhibition, % at 10 µM. HEK293 TREx D1 cells, calcium flux, dopamine EC80; hits give low values. P21728. AID 504652; in the data active means activity change below about -30%; further: on the % scale 0 is the no-effect control and ±100 the full control effect
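Compound effects on dopamine-evoked calcium signalling were measured in tetracycline-induced HEK293 Trex D1 cells. Dopamine at EC80 followed a 180 s compound pre-read, and fluorescence was tracked kinetically for 180 s more.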
The depositor's hits bear a star. The list is not random: actives were taken first. Their share in the collection is about 4.7%. Unless noted, no stated cut-off is given here; in the data, active means activation above about 30%; inactive means the rest.

SMILES	D1 PAM	TRHR enhancer	TRHR ag	D1 ag	D1 antag
Cc1ccc(-n2c(SCC(=O)N3CCC(C)CC3)nc3c([nH]c4ccccc43)c2=O)cc1	-3	2	0	0	15
Cc1ccc(C(=O)/C=C/c2cn(CC(O)CN3CCCCCC3)c3ccccc23)cc1 (stereo unspecified)	-3	5	4	59*	-24
Cc1ccc(S(=O)(=O)c2nnn3c2nc(N2CCC(C(N)=O)CC2)c2cc(Cl)ccc23)cc1C	-6	-4	0	2	-33*
Cc1ccc(NC(=O)c2cc(S(=O)(=O)N3CCCc4ccccc43)ccc2F)cc1F	-3	-9	4	6	-31*
Cc1ccc(CNc2ccc3c(c2)ncn3C)cc1	-1	-6	1	-1	0
O=c1c2ccccc2[nH]c(=S)n1CCCN1CCN(c2ccccc2F)CC1	-32	7	0	4	-75*
O=C(O)c1ccc2c(c1)C(=O)N([C@H](Cc1ccc(-c3ccccc3)cc1)C(=O)O)C2=O	9	-3	0	5	-35*
Cc1ccc(SCc2nnc(NC(=O)c3ccccc3)s2)cc1	-7	3	-3	2	-42*
CN(C(=O)CN1C(=O)NC2(CCc3ccccc32)C1=O)C1CCS(=O)(=O)C1 (stereo unspecified)	0	-2	-1	-2	-31*
Cc1occc1C(=O)NC1CCCc2ccccc21 (stereo unspecified)	0	7	-1	5	-17
CCn1cc(CN2CCc3c([nH]c4ccccc34)C2c2cccc(O)c2)c(C)n1 (stereo unspecified)	-10	-3	1	2	-8
O=C(CCc1nnc2ccc(NCc3ccccc3)nn12)NCC1CCN(C2CCCC2)C1 (stereo unspecified)	-6	-1	0	0	-84*
COc1ccc(S(=O)(=O)NCCc2csc(-c3cccc(F)c3)n2)cc1OC	-1	2	0	6	-4
Cc1ccc(NC(=O)C(NS(=O)(=O)c2ccc3c(c2)CCC(=O)N3)c2ccccc2)cc1C (stereo unspecified)	-2	-3	0	1	-3
O=c1c2cc(NC(=S)NC3CCCCC3)ccc2nc2n1CCCCC2	-6	0	-1	4	-4
CCn1c(CCNC(=O)c2ccc(OC)cc2)nnc1SCc1ccc(Cl)c(Cl)c1	-8	-8	0	10	-21
COc1ccccc1N1CCN(C(=O)c2ccco2)CC1	-5	31*	1	2	0
Cc1ccc(C(=O)COC(=O)c2cc(-c3ccc(Cl)cc3)nc3ccccc23)cc1	-2	-1	1	1	-8
COc1cc(SC)ccc1C(=O)OCC(=O)NCC(C)C	0	7	0	-4	0
CCOC(=O)C1=C(C)NC(=O)NC1c1ccc(N(C)C)cc1 (stereo unspecified)	-9	1	0	1	-31*
Cc1ccc(-c2nc3nc(C)cc(Nc4ccccc4O)n3n2)cc1	-1	-4	1	4	2
O=C(Nc1ccc(Cl)cc1F)c1oc(=O)c2ccccc2c1-c1ccccc1	4	1	0	14	12
CCOC(=O)N1N=C(c2ccc(OC)cc2)CC1(O)C(F)(F)F (stereo unspecified)	-7	32*	0	2	1
CC1=C(c2ccc(C)c(C)c2)S(=O)(=O)N=C1N1CCC(C(=O)N2CCCCC2)CC1	-4	0	-1	3	-5
Cc1ccc(Cl)cc1N1CCN(C(=O)c2ccc(NC3=NC4CS(=O)(=O)CC4S3)cc2)CC1 (stereo unspecified)	-5	-3	1	4	-44*
SMILES	D1 PAM	TRHR enhancer	TRHR ag	D1 ag	D1 antag
Cc1ccc(OCC(=O)Nc2cccc(OCc3cc(=O)n4cccc(C)c4n3)c2)cc1C	-1	6	0	-1	-13
CCn1c(/C=C/c2ccc(O)cc2)nc2ccccc2c1=O	-3	-4	-2	6	4
O=c1c(S(=O)(=O)c2ccccc2)cn(Cc2ccccc2)c2cc(N3CCOCC3)c(F)cc12	0	9	3	0	5
CC(C)(O)C#Cc1ccc(CN2CCN(Cc3ccccc3)C(CCO)C2)s1 (stereo unspecified)	-1	0	-2	7	-12
CCN1CCN(C(=O)c2cc3cc([N+](=O)[O-])ccc3oc2=O)CC1	-11	-1	1	0	-36*
Cn1c(=O)c2c(nc(CN3CCN(c4ccccc4F)CC3)n2Cc2ccc(F)cc2)n(C)c1=O	2	10	1	-2	9
COc1ccc(-c2nc(CSCC(=O)N3CCN(c4ccc(OC)cc4)CC3)c(C)o2)cc1	-5	6	0	4	-37*
COCCCNS(=O)(=O)c1ccc(SC)cc1	-3	-1	0	3	-4
Cc1ccc(CNC(=O)c2nc(SCc3ccc(C)cc3)ncc2Cl)cc1	6	-3	5	13	-2
COc1ccccc1CNC(=O)CS(=O)(=O)Cc1nc(-c2ccccc2C)oc1C	0	2	0	0	5
O=C(Nc1ccc(N2CCN(C(=O)c3ccco3)CC2)cc1)c1ccccc1	2	4	0	1	-56*
COc1cccc(NC(=O)Cn2c(=O)n(-c3cccc(OC)c3)c(=O)c3c4c(sc32)CCCC4)c1	2	-1	1	2	-8
CCC(C)(C(=O)NC1CCCC1)N(C(=O)c1cnccn1)c1ccccc1 (stereo unspecified)	-5	-1	1	5	-45*
CCn1c(N2CCN(C(=O)c3ccco3)CC2)nc2ccccc21	-6	1	0	3	8
CCOC(=O)C1=C(O)/C(=C/c2ccc(OCC(=O)O)c(OCC)c2)SC1=Nc1ccccc1	-1	-4	1	3	2
COc1ccc(Cl)cc1NC(=O)CCN1C(=O)C2C3CCC(C3)C2C1=O (stereo unspecified)	-5	-4	-1	2	2
COc1cccc(C2CC(=O)Nc3cc4c(cc32)OCCO4)c1OC (stereo unspecified)	1	14	1	0	3
COc1cc(C(=O)Nc2cccc(OCc3cc(=O)n4cc(C)sc4n3)c2)cc(OC)c1OC	-3	-7	-1	-1	-17
COc1ccc(-c2nnc(NC(=O)CSc3ccc(Cl)cc3)s2)cc1OC	5	25	1	2	0
COCc1ccc(C(=O)N2CCCC(C(=O)c3ccc(SC)cc3)C2)s1 (stereo unspecified)	1	0	0	7	-36*
COc1ccc(C(=O)COC(=O)C2CCN(S(=O)(=O)c3cccc4cccnc34)CC2)cc1	-6	7	1	5	-70*
CC(C)(C)c1ccc(C(=O)CS(=O)(=O)c2ccccc2)cc1	-6	-1	1	6	-38*
COc1ccc(CCNCc2cc(C)n(-c3ccc(OC)cc3)c2C)cc1	-8	-14	0	55*	-6
CCCOc1ccc(-c2nn(-c3ccccc3)cc2/C=C2\SC(N)=NC2=O)cc1C	-10	-1	1	1	-74*

From PubChem BioAssay
